Compound activity as filed in PubChem BioAssay.
This is a sample that favours compounds with a hit; in the whole collection about 3.6% have one here.
TRHR agonist-1 = TRH receptor (human) agonism. activation, % at 2 µM. AID 493084. TRHR cells, calcium flux fluo-8, FDSS agonist mode. P34981. 360,000 compounds, 0.18% hits; in the data active = activation above about 30%
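Read-out: compound-evoked intracellular calcium rise in TRHR cells, fluo-8 dye, kinetic FDSS fluorescence at 1 s/cycle following a 10-cycle baseline. Cells cultured overnight before dye loading (30 min–1.5 h, RT).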
D1 agonist = activates the human D1 dopamine receptor; 360,000 compounds, 1% hits; AID 504660; HEK293 T-REx D1 cells, calcium flux, agonist mode; activation, % at 2 µM; in the data active = activation above about 30%
Target sequence (P21728 whole entry, looked up): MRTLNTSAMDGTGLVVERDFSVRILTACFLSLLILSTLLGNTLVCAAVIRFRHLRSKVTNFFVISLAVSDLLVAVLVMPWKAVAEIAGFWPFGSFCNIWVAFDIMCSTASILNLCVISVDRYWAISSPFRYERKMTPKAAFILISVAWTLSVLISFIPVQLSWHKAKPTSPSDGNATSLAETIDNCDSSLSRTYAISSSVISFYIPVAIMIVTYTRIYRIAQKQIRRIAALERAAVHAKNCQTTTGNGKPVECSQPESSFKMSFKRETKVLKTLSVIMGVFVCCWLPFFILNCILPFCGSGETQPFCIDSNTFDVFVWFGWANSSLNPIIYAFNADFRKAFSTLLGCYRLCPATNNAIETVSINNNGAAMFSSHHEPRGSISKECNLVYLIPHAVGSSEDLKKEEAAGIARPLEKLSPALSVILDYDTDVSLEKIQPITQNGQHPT
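Tetracycline-induced HEK293 TREx D1 cells, force-coupled to calcium signalling, were dye-loaded with a no-wash calcium kit. Compound was pin-added after a 10 s baseline. Fluorescence was read kinetically at 1 cycle/s for 180 s, with calcium rises flagged as agonism.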
D1 potentiator = enhances dopamine response at the human D1 receptor. HEK293 TREx D1 cells, calcium flux, dopamine EC20 potentiation. potentiation, % at 10 µM. P21728. 360,000 compounds, 0.036% hits; in the data active = potentiation above about 30%
LDHA inh = LDHA (human) enzyme inhibition; purified LDHA, NADH/diaphorase-resazurin fluorescence; hits give low values; activity change, % (values are at about 110 or 230 µM); 480,000 compounds, 0.15% hits; AID 1347041; in the data active = activity change below about -30%; inconclusive = mostly about -25% to -30%
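Resorufin fluorescence (ex540/em590), read at 0 and 20 min after diaphorase/resazurin addition, reports the NADH left after a 5 min room-temperature reaction of 2 nM human LDH5 with 0.06 mM NADH and 0.2 mM pyruvate.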
D1 antagonist = human D1 dopamine receptor antagonism | HEK293 TREx D1 cells, calcium flux, dopamine EC80; hits give low values | activity change, negative = inhibition, % at 10 µM | 360,000 compounds, 3.2% hits | AID 504652; in the data active = activity change below about -30%
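After overnight tetracycline induction at 30 C, force-coupled D1 HEK293 cells took up a no-wash calcium dye at room temperature. Compounds were added and monitored 180 s, and the response to EC80 dopamine was then recorded.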
TRHR enhancer-1 = allosteric enhancers of human TRH receptor; P34981; TRHR cells, fluo-8 calcium fluorescence, EC20 TRH enhancement; enhancement, % at 2 µM; 360,000 compounds, 0.66% hits; AID 493056; in the data active = enhancement above about 30%
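TRHR-expressing cells loaded with fluo-8 calcium dye were read kinetically (ex 480/em 530) during compound addition, then stimulated with an EC20 of TRH (10 nM final). Enhancement of the Gq-mediated intracellular calcium response was scored.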
TRHR enhancer-2 = confirmation of human TRH receptor allosteric enhancers. 970 tested, under 10 active. shares compounds with TRHR enhancer-1. TRH receptor cell assay, enhancer confirmation qHTS. AID 493076. activity change, negative = inhibition, % at 46.1 µM;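 note: compound effect scored on response to added TRH at EC20 of 10 nM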
TRHR agonist-2 = confirmation of human TRH receptor agonists | shares compounds with TRHR enhancer-1 | 970 compounds, 8% hits | TRHR-expressing cells, agonist activation read-out | Potency, µM (doses to about 46.1 µM), hits mostly activators; note: nearly all actives have a fitted effect of over 75% in size
Large screens that a line does not name were inactive (follow-up assays come after a bar, where shown). Unless noted, calls come from the whole dose curve; as a rule, active = well fitted curve in the direction sought with a large enough effect; inconclusive = small, poorly fitted or top-dose-only effect, or another doubt; inactive = no such curve, though single readings can be large; an effect the other way counts as inactive or inconclusive.

O=C(O)C=C1CCN(c2ncc(C(F)(F)F)cc2Cl)CC1	TRHR enhancer-1 43.1 | TRHR enhancer-2 inactive | TRHR agonist-2 inactive
CC(C)C(=O)Nc1nnc(NC(=S)Nc2ccccc2)s1	TRHR enhancer-1 50.2 | TRHR enhancer-2 inactive | TRHR agonist-2 inactive
CC(C)C[C@H](NC(=O)OC(C)(C)C)C(=O)N/N=C/c1ccc2nccnc2c1	TRHR enhancer-1 53.2 | TRHR enhancer-2 inactive | TRHR agonist-2 inactive
C=CCN(Cc1cn(C)nc1-c1cccc(Cl)c1)C1CCS(=O)(=O)C1 (stereo not drawn)	TRHR enhancer-1 46.2 | TRHR enhancer-2 inactive | TRHR agonist-2 inactive
CC(OC(=O)c1cc(C2CC2)nn1-c1ccccc1)C(=O)Nc1ccccc1 (stereo not drawn)	none (no result: TRHR agonist-1, D1 agonist, D1 potentiator, D1 antagonist, TRHR enhancer-1)
O=C(Nc1cccc(Cl)c1N1CCOCC1)c1ccc([N+](=O)[O-])o1	TRHR enhancer-1 47.7 | TRHR enhancer-2 inactive | TRHR agonist-2 inactive
COc1ccc(C)cc1NC(=O)NCCC1=CCCCC1	TRHR enhancer-1 43.4 | TRHR enhancer-2 inactive | TRHR agonist-2 inactive
CC1Sc2ccc(C(=O)Nc3nc(-c4ccc(Cl)cc4)cs3)cc2NC1=O (stereo not drawn)	none (no result: TRHR agonist-1, D1 agonist, D1 potentiator, D1 antagonist, TRHR enhancer-1)
COc1ccc2cc(C(=O)OCC(=O)NCC3CCCO3)c(C)nc2c1 (stereo not drawn)	none (no result: TRHR agonist-1, D1 agonist, D1 potentiator, D1 antagonist, TRHR enhancer-1)
COc1ccc(/C=C(/C#N)c2nc(-c3ccc(-c4ccccc4)cc3)cs2)cc1	none
CCN(CCO)Cc1csc2cc(C)ccc12	none
COCCN(Cc1cc2cc(C)c(C)cc2nc1Cl)C(=O)Nc1ccccc1	none
N#Cc1cccnc1NCc1cccc(NC(=O)c2ccncc2)c1	none (no result: TRHR agonist-1, D1 agonist, D1 potentiator, D1 antagonist, TRHR enhancer-1)
COc1ccc(/C=C2\CC/C(=C\c3ccc(OC)cc3OC)C2=O)c(OC)c1	TRHR agonist-1 34.1, D1 agonist 54.4 | TRHR enhancer-2 inactive | TRHR agonist-2 23.1µM
Cc1nn(C)c(I)c1I	none (no result: TRHR agonist-1, D1 agonist, D1 potentiator, D1 antagonist, TRHR enhancer-1)
CCOc1ccc(NC(C)C(=O)N/N=C/c2cccs2)cc1 (stereo not drawn)	TRHR enhancer-1 50.2 | TRHR enhancer-2 inactive | TRHR agonist-2 inactive
CCC(Sc1nc2ncccc2[nH]1)C(=O)NCCc1ccccc1 (stereo not drawn)	TRHR agonist-1 59.6 | TRHR enhancer-2 inactive | TRHR agonist-2 inactive
CCC1c2ccsc2CCN1C(=O)C1CCN(S(=O)(=O)c2ccc(C)c(C)c2)CC1 (stereo not drawn)	none (no result: TRHR agonist-1, D1 agonist, D1 potentiator, D1 antagonist, TRHR enhancer-1)
CCc1noc(C)c1C(=O)Nc1nc2c(C)cccc2s1	TRHR enhancer-1 55.5 | TRHR enhancer-2 inactive | TRHR agonist-2 inactive
CC(=O)Nc1ccc(-c2csc(NC(C)(C)C)n2)c(F)c1	none (no result: TRHR agonist-1, D1 agonist, D1 potentiator, D1 antagonist, TRHR enhancer-1)
O=C(Cn1nnc2sc3c(c2c1=O)CCCC3)OC1CCCC1	none (no result: TRHR agonist-1, D1 agonist, D1 potentiator, D1 antagonist, TRHR enhancer-1)
Cc1cc(CSc2nnc(-c3ccc(Cl)cc3)n2Cc2ccco2)on1	none (no result: TRHR agonist-1, D1 agonist, D1 potentiator, D1 antagonist, TRHR enhancer-1)
CCc1cccc2sc(NC(=O)C3CC3)nc12	TRHR enhancer-1 42.3 | TRHR enhancer-2 inactive | TRHR agonist-2 inconclusive
CCCCN1C(=O)/C(=C/C=C2/CC(C)(C)CN2C)SC1=S	TRHR agonist-1 39.2, D1 agonist 128.3 | TRHR enhancer-2 inactive | TRHR agonist-2 9.2µM
O=C(NC12CC3CC(CC(C3)C1)C2)C1CCCc2ccccc21 (stereo not drawn)	none (no result: TRHR agonist-1, D1 agonist, D1 potentiator, D1 antagonist, TRHR enhancer-1)
Nn1c(SCc2cccc3ccccc23)nnc1-c1ccco1	TRHR enhancer-1 50.0 | TRHR enhancer-2 inactive | TRHR agonist-2 inactive
CC(NCCC1(C(C)C)CCOC(C)(C)C1)c1cccs1 (stereo not drawn)	TRHR enhancer-1 52.1 | TRHR enhancer-2 inactive | TRHR agonist-2 inactive
Cc1nc(-c2ccc3c(c2)-c2ccccc2C3)cs1	none (no result: TRHR agonist-1, D1 agonist, D1 potentiator, D1 antagonist, TRHR enhancer-1)
O=C(CO)N/N=C/c1ccccc1F	none
O=C(c1ccc2c(c1)CCN2S(=O)(=O)c1ccc(Br)cc1)N1CCCC1	none (no result: TRHR agonist-1, D1 agonist, D1 potentiator, D1 antagonist, TRHR enhancer-1)
COc1ccc(N2CCN(C(=O)c3ccc(CS(=O)c4cccc(Cl)c4)o3)CC2)cc1 (stereo not drawn)	none (no result: TRHR agonist-1, D1 agonist, D1 potentiator, D1 antagonist, TRHR enhancer-1)
